Screening results as filed in PubChem.
In the library only some 1.5% were active in any assay of this set; here they are far more common.
TrxR1 substrate = is turned over as a substrate by rat TrxR1 | O89049 | purified TrxR1 substrate turnover, NADPH consumption readout | Potency, µM (top dose mostly 114 µM), for the others: at the top dose activity change, negative = substrate turnover | 0.01% of 390,000 active | AID 588456; further: potency means the concentration at half of the fitted maximal effect; nearly all actives have a fitted effect of over 50% in size
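Rat TrxR1, dispensed at 90 nM, was prereduced with 400 uM NADPH (final) for 5 min at ~22 deg C, then incubated with compound 15 min before 400 uM selenite. A first-read NADPH fluorescence drop versus no-compound background flagged substrates.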
GALK inh = inhibitors of human galactokinase; Potency, µM (series often up to 57.5 µM), inactives show at the top dose activity change, negative = inhibition, actives largely listed as inhibitors; 0.007% of 270,000 active; Purified GALK, Kinase-Glo residual ATP luminescence; AID 1868; further: potency means the concentration at half of the fitted maximal effect
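GALK at 5 nM final was combined with compound, 35 uM ATP and 100 uM galactose in HEPES pH8.0 with MgCl2 and DTT. The reaction ran one hour at room temperature before luminescent ATP detection.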
Giardia killer = Giardia lamblia killing; AID 540267; 0.15% of 340,000 active; activity change, % at 7.66 µM, hits read low; Giardia lamblia trophozoite viability; in the data active means activity change below about -80%; inconclusive means between about -30% and that limit;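 further: parasites exposed to compound for two days anaerobically before the ATP read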
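Media and compound were dispensed first, then trophozoites at 100 cells/well; plates sat 48 hrs at 37 deg C without oxygen before ATP luminescence reagent was added and read after 15-30 min at room temperature.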
TrxR1 inh = blocks rat thioredoxin reductase 1; O89049; recombinant rTrxR1, NADPH fluorescence consumption, selenite substrate; Potency, µM (top dose mostly 114 µM), for the others: top-dose activity change, negative = inhibition, most hits filed as inhibitors; 1% of 390,000 active; AID 588453; further: potency means the concentration at half of the fitted maximal effect; nearly all actives have a fitted effect of over 65% in size
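Rat TrxR1 (90 nM in the dispensed reagent) was pre-reduced with 400 uM NADPH for 5 min at room temperature, then incubated with compound for 15 min. After 400 uM selenite was added, NADPH fluorescence (Ex 340/Em 450 nm) was followed for 8 min.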
Coupling enz = coupling enzyme interference in Giardia aldolase counter-screen; coupling enzyme system counterscreen, AmpLite Red fluorescence; activity change, negative = inhibition, % at 58.2 µM, hits read low; 0.67% of 290,000 active; AID 2472; in the data active means activity change below about -30%
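Activity here indicates interference with the coupling reaction, not aldolase inhibition. Compounds at 57.5 uM final met coupling enzymes for 10 min at RT; substrate and AmpLite Red detection followed, with a 525/598 nm fluorescence read after 20 min.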
PI4K2A inh = blocks human PI4K2A kinase activity; Q9BTU6; purified PI4K2A, ADP-Glo luminescence, 1 h; stronger effect = lower value; activity change, negative = inhibition, % at 76.9 µM; 0.13% of 420,000 active; AID 1346378; in the data active means activity change below about -50%; inconclusive means mostly about -30% to -49%;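 further: -100% = wells without enzyme as full effect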
Target sequence (Q9BTU6 whole entry, looked up): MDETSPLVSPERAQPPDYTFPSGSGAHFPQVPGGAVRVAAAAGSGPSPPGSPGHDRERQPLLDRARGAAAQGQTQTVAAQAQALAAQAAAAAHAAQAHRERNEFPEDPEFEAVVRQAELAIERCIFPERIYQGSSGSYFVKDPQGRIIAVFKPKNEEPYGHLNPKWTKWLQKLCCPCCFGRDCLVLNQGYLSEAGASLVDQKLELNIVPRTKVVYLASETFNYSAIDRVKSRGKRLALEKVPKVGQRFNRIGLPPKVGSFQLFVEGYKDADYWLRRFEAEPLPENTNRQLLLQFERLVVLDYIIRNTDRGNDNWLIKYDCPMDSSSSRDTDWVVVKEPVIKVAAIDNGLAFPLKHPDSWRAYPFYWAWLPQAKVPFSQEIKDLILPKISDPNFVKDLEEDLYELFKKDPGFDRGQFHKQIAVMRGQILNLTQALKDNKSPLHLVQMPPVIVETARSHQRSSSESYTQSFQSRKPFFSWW
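In this quantitative HTS, ADP production by PI4K2A was quantified luminescently after 1 h at ambient temperature; 100 microM adenosine served as plate-quality control.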
Active calls of the source: *; ? = inconclusive; · = no result given; ! = not confirmed by another sample; [ ] = remark or other dose. Unless noted, the call rests on the fitted dose curve; in most records, active means well fitted curve in the direction sought with a large enough effect; inconclusive means small, poorly fitted or top-dose-only effect, or another doubt; inactive means no such curve, though single readings can be large; an effect the other way counts as inactive or inconclusive. Unless noted, on the % scale 0 is the no-effect control and ±100 the full control effect.

SMILES	TrxR1 substrate	GALK inh	Giardia killer	TrxR1 inh	Coupling enz	PI4K2A inh
Cn1ccnc1Sc1cc(NCCCO)c([N+](=O)[O-])c2nonc12	9%[57.1 µM]	0%	-10	?	-4	-15
O=C(COc1ccccc1C(=O)Nc1ccccc1)Nc1cccc(Cl)c1	-6%	·	·	3%	·	·
Cc1ccc(NCCC(=O)c2cccs2)cc1Cl	-4%	0%	-10	?	3	1
CN1CCN(c2ncc3nc(-c4cn(C)c5ccccc45)c(=O)n(-c4ccccc4)c3n2)CC1	·	·	·	·	1	·
CCCOC(=O)/C(=C\c1ccc([N+](=O)[O-])o1)NC(=O)c1ccccc1	10%[57.1 µM]	-3%	?	-15%	-1	0
CCCCS(=O)(=O)CC(O)CSc1nc(-c2ccc(C)cc2)cc(-c2ccccc2)c1C#N (centres undefined)	-3%	·	·	-3%	·	0
Cc1cc(NN)nc(NS(=O)(=O)c2ccc(Cl)cc2)n1	2%	15%	2	9%	0	-5
CN(CCO)c1cc(N2CCC3(CC2)OCCO3)c2nonc2c1[N+](=O)[O-]	-33%	1%	-29	28µM*	1	-5
Cc1ccc(-c2ccccc2C#N)cc1	·	·	·	·	·	-2
O=C(CN1C(=O)c2ccccc2C1=O)NC1CCS(=O)(=O)C1 (centres undefined)	·	·	·	·	·	1
Cc1c(C)c2c(OCC(=O)NCc3ccccn3)cc3c(c2oc1=O)CCC(C)(C)O3	422%	·	4	89µM*	-2	0
O=c1c(C(c2ccccc2)c2c(O)nc3n(c2=O)CCS3)c(O)nc2n1CCS2	-3%	·	-3	7.1µM*	6	-2
Cc1nnc(C)c2c(C)n(-c3ccccc3N)c(C)c12	-2%	1%	12	-10%	-40*	5
CCN(CC)CCN(C)c1ccc(/C=C/c2ccnc3ccccc23)cc1	-3%	·	·	-4%	·	·
COc1cc2c(C#N)c(N3CCN(c4ccccc4OC)CC3)nc(N)c2c(N)n1	50%	-4%	6	13%	-52*	-55*
COC(=O)CCCC1=CC2=C(c3ccccc3)C(=O)C(C)(OC(=O)C3CCCC3)C(=O)C2=CN1C1CCCCC1 (centres undefined)	0%[57.1 µM]	-2%	20	-12%[57.1 µM]	-31*!	-11
O=C(Nc1cc(Cl)ccc1Cl)N1CCCC1	-6%	1%	-6	-9%	2	0
O=C(CCNc1cccc(Cl)c1)c1cccs1	6%	-2%	3	10µM*	2	1
CN(C)CC/C=C1/c2ccccc2Sc2c(O)cc(Cl)cc21	9%[57.1 µM]	0%	-12	4%[57.1 µM]	-31*	4
CC(C)c1ccc(NC(=O)O[C@@H]2CC[C@@]34CCCN3C(=O)CCC[C@H]4C2)cc1	·	·	·	·	·	4
O=C1/C(=C\c2ccc(Cl)c(Cl)c2)CN(C(=O)CCN2CCOCC2)C/C1=C/c1ccc(Cl)c(Cl)c1	11%[57.1 µM]	·	?	1.4µM*	·	-8
COc1cccc(C(=O)NN2C(=O)C3C4C=CC(O4)C3C2=O)c1 (centres undefined)	-3%	-2%	-7	28µM*	2	-5
CCN1c2ccccc2N(C)C1(C)c1ccccc1 (centres undefined)	-10%	1%	20	45µM*	-53*	-15
c1ccc2[nH]c3cc4ncnc4cc3nc2c1	-9%	·	-17	-12%	-43*	-12
COC(=O)c1sc(NC(=O)COc2cccnc2[N+](=O)[O-])c(C(=O)OC)c1C	-4%	·	-82*	10%	·	-9
CC(=O)c1c(C)oc2ccc(NS(=O)(=O)c3ccc(O)c(C(=O)O)c3)cc12	-6%	-3%	0	-17%	21	-21
CC1=C(/C=C/C(C)=C/C=C/C(C)=C/C(=O)O)C(C)(C)CCC1	8%[57.1 µM]	-2%	5	25µM*!	-2	3
S=C(Nc1ccc2cn[nH]c2c1)Nc1ccccc1Cl	-7%	2%	4	?	-47*	-5
O=C(NCc1ccco1)Nc1ccc2nsnc2c1	48%	3%	-4	?	-38*	?
C[n+]1cccc(/C=N/Nc2nc(Cl)c(C#N)c(Cl)c2Cl)c1	-11%	9%	11	50µM*	-2	2
